# LDHA block = qHTS assay for inhibitors of human lactate dehydrogenase | L-lactate dehydrogenase A chain (Homo sapiens), P00338 | purified LDHA, NADH/diaphorase-resazurin fluorescence; stronger effect = lower value | activity change, % (values are at about 110 or 230 µM) | 480,000 compounds, 0.15% hits | AID 1347041, 2019; in the data active means activity change below about -30%; inconclusive means mostly about -25% to -30%;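 further: plate controls were DMSO wells for no effect and wells without enzyme for full effect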
#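 Remaining NADH was detected by diaphorase (0.133 mg/mL) converting 37 µM resazurin to fluorescent resorufin, read at 0 and 20 minutes. The preceding 5-minute room-temperature reaction used 2 nM LDHA, 0.2 mM sodium pyruvate and 0.06 mM NADH at pH 7.4.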
# Abeta yeast res = qHTS for compounds that reverse cellular toxicity of Amyloid beta (A-beta) peptide in yeast: Primary Screen; Potency, µM (series often up to 46.1 µM), actives largely listed as activators; 410,000 compounds, 0.063% hits; yeast expressing A-beta42, growth rescue, OD600, 48 h; response scale: 0% DMSO, 100% iron-clioquinol control; further: potency means the concentration at half of the fitted maximal effect; nearly all actives have a fitted effect of over 55% in size
#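 Yeast A-beta toxicity model in growth medium with pinned compounds, 48 h at 30 C; growth read as absorbance at 600 nm. Normalized to FeCl3/clioquinol equimolar mix (positive) and DMSO (negative).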
# TDP-43 yeast inh = qHTS of TDP-43 Inhibitors | TDP-43 expressing yeast growth rescue, BacTiter-Glo, 24 h | AID 652104, 2013 | 410,000 compounds, 1.8% hits | Potency, µM (highest dose often 46.1 µM), inactives show top-dose growth rescue (activation), usual class: activators; further: potency means the concentration at half of the fitted maximal effect; % of control where 0% means no effect; nearly all actives have a fitted effect of over 50% in size
#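 Luminescence from BacTiter-Glo reports growth of TDP-43-expressing yeast after 24 hr at 30 deg C with compound. Cells were raffinose-pregrown to mid-log, then seeded in galactose medium at OD600=0.02.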
# IDH1 R132H inh = qHTS for Inhibitors of mutant isocitrate dehydrogenase 1 (IDH1): qHTS. 390,000 compounds, 0.093% hits. Potency, µM (titrated, usually from 76.6 µM), inactives show top-dose activity change, negative = inhibition, most hits filed as inhibitors. AID 602179, 2012. IDH1-R132H enzyme, NADPH consumption, diaphorase/resazurin fluorescence. Isocitrate dehydrogenase [NADP] cytoplasmic (Homo sapiens), O75874; further: potency means the concentration at half of the fitted maximal effect; on the % scale 0 is the no-effect control and ±100 the full control effect; nearly all actives have a fitted effect of over 65% in size
# Target sequence (O75874 whole entry R132H, stated change not applied): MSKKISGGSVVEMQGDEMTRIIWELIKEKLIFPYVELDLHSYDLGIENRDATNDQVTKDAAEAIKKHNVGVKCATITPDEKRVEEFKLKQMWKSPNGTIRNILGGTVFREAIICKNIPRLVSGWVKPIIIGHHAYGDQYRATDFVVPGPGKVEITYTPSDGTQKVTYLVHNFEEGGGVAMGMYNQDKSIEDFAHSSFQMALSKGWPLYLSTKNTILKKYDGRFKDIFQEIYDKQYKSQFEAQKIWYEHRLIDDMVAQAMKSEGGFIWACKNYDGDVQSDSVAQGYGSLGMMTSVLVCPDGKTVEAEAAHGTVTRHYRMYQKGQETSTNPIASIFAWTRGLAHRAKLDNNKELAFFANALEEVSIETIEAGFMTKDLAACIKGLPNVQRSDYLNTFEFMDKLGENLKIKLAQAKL
#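 IDH1-R132H (0.5 ug/mL) preincubated 30 min with compound, then NADPH (0.016 mM) and alpha-KG (2 mM) added; 80 min at RT, pH 7.5. Remaining NADPH coupled via diaphorase/resazurin to fluorescence (540/590 nm); concentration-response curves normalized to no-enzyme control.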
# aSyn rescue = qHTS of alpha-syn Inhibitors | 370,000 compounds, 0.14% hits | AID 652106, 2013 | Yeast expressing alpha-synuclein, growth rescue, BacTiter-Glo, 24 h | Potency, µM (titrated, usually from 46.1 µM), without a hit: at the top dose growth rescue (activation), hits mostly activators; further: potency means the concentration at half of the fitted maximal effect; % of control where 0% means no effect; nearly all actives have a fitted effect of over 65% in size
#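 Screening used galactose-induced yeast with toxic alpha-synuclein levels, exposed to compound for 24 hr at 30 deg C. Cell growth, read with BacTiter-Glo luminescence, gave the measured signal.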
# FUS yeast rescue = qHTS for Suppressors of FUS Proteinopathy: Primary screen using FUS-linked yeast assay; S. cerevisiae FUS-expressing, growth rescue, OD600, 24 h; Potency, µM (series often up to 76.6 µM), most hits filed as activators; 390,000 compounds, 0.24% hits;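 further: potency means the concentration at half of the fitted maximal effect; plate controls were DMSO vehicle for no effect and reference control for full effect; nearly all actives have a fitted effect of over 55% in size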
#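 Quantitative HTS measuring growth restoration of FUS-toxic yeast. Galactose-induced cells (OD 0.005) were exposed 24hr at 30C to compounds at several concentrations, then absorbance at 600 nm was recorded.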
# * = called active by the depositor; i = inactive; ? = inconclusive; · = not tested or not shown. A selection: hits, their analogues and other compounds. The true share with any hit is near 2%. Unless noted, the call rests on the fitted dose curve; in most records, active means well fitted curve in the direction sought with a large enough effect; inconclusive means small, poorly fitted or top-dose-only effect, or another doubt; inactive means no such curve, though single readings can be large; an effect the other way counts as inactive or inconclusive.
SMILES,LDHA block,Abeta yeast res,TDP-43 yeast inh,IDH1 R132H inh,aSyn rescue,FUS yeast rescue
O=C(CSc1nccc(-c2cccs2)n1)Nc1cccc(Cl)c1,-5,i,14µM*,-3%,3%,i
CN(C(=O)C1Cc2c(-c3ccc(Cl)cc3)ccnc2O1)c1ccccc1 (configuration not stated),-11,i,22µM*,·,-2%,i
O=C(O)C(c1c[nH]c2cc(Br)ccc12)N1CCN(c2ncc(Br)cn2)CC1 (configuration not stated),0,·,·,·,·,·
CC1=C(C(=O)Nc2cc(C)ccc2C)C(c2cccc3ccccc23)NC(=S)N1 (configuration not stated),-9,·,·,·,·,·
COc1ccc(NC(=O)CSc2nnc(COc3ccc(C)cc3)n2Cc2ccco2)c(OC)c1,0,·,·,·,·,·
CC(O)CNC(=O)Nc1sc2c(c1C#N)CC(C)(C)OC2 (configuration not stated),5,·,·,·,·,·
O=C(OCC(=O)c1c[nH]c2ccccc12)c1ccc2ccccc2n1,-6,·,·,·,·,·
Cc1cccc2sc(N(Cc3cccnc3)C(=O)C3CCCCC3)nc12,8,i,3.5µM*,7%,·,i
COc1cc(C(C)=O)ccc1OCC(=O)c1cc(C)n(C2CC2)c1C,-9,i,25µM*,-3%,5%,i
CCOc1ccc(CCN2C(=S)N([C@@H](CC(C)C)CN3CCC[C@@H]3CN3C(=S)NC[C@@H]3Cc3ccccc3)C[C@@H]2Cc2ccc(O)cc2)cc1,-9,i,1%,·,-40%,28µM*
Cc1cc(NC(=O)c2ccccc2F)n(-c2nc3ccccc3[nH]2)n1,-4,i,10%,-1%,-7%,i
Cc1ccc2c(C)cc(SCC(=O)N3CCOCC3)nc2c1,6,·,·,·,·,·
Cc1cccc(-c2nc3ccccc3c3nncn23)c1,0,i,18µM*,9%,1%,i
CNC(=O)C(C)Sc1nc(-c2ccccc2)c(-c2ccccc2)o1 (configuration not stated),0,·,·,·,·,·
Cc1cccc(SCC(=O)Nc2ccc3c(c2)OCCO3)c1,0,i,11µM*,-5%,23%,i
Cc1nc(NC(C)c2ccccc2)c2c3c(sc2n1)CCC3 (configuration not stated),1,i,14µM*,-3%,-10%,i
Cc1ccc2nc(C)cc(C(=O)NC3CCN(C(=O)c4ccccc4)CC3)c2c1,-15,·,·,·,·,·
CC(CNC(=O)CCCn1c(=O)c2cccn2c2ccc(F)cc21)c1ccccc1 (configuration not stated),-20,i,25µM*,0%,·,?
Cc1cc2nccc(-c3ccncc3)n2n1,0,i,6%,8%,0%,i
CCC(c1nnnn1Cc1cccs1)N1CCN(c2nc3ccccc3s2)CC1 (configuration not stated),-9,i,16µM*,-1%,?,?
Brc1ccc(-c2noc(/C=C/c3ccccc3)n2)cc1,6,·,·,·,·,·
Cn1cccc1C(=O)OCC(=O)Nc1cc(C(C)(C)C)nn1-c1ccccc1,1,i,35µM*,4%,7%,i
COC(=O)c1[nH]c2ccc(F)cc2c1NC(=O)c1ccccc1F,6,·,·,·,·,·
O=C(N/N=C/c1cccc(Oc2ccccc2)c1)c1ccncc1,-3,i,13µM*,1%,17%,i
CCOC(=O)Nc1ccc2c(c1)N(C(=O)CCN(C)C)c1ccccc1S2,-9,i,20µM*,0%,13%,i
